Screen size: about 31,000 sequences; about 1,400 (4.5%) were called active. Many of the other results were omitted from the sample, so actives are more common in it than they were. Values without a mark were called inactive.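 The calls were made as follows: active = median seed-adjusted z-score above 1 or below -1; inactive = the rest.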

The test in a line: Novel Modifiers of Survival Motor Neuron (SMN) Protein: Gene Identification via Genome-wide siRNA Screen. The conditions noted are these: HEK293T SMN2-luciferase reporter, siRNA knockdown, 72 h; actives lie on both sides. The source says:
Spinal muscular atrophy (SMA) is the most common neuromuscular autosomal recessive disorder and one of the leading genetic causes of infant death. SMA results from mutations inducing loss of function or deletion in the survival of motor neuron-1 gene (SMN1), leading to deficiency of the survival motor neuron (SMN) protein. Although a second nearly identical gene, SMN2, is retained in humans, its expression primarily produces an aberrantly spliced isoform that is largely unstable and quickly degraded. We performed a genome-wide RNAi screen using a cell-based reporter assay to identify genes and pathways that modulate SMN protein stability. The screen identified over 200 genes that led to the greatest increase or decrease in luciferase expression.
Using HEK293T cells stably expressing a luciferase reporter that combines the promoter and splicing based cassettes in tandem with the major portion of the native SMN2 cDNA with luciferase, we performed a genome-wide RNAi screen to identify modulators of SMN protein levels. Luciferase is expressed when full-length SMN protein is generated with luminescence signal proportional to SMN protein levels. Our luciferase-based reporter assay was used to screen Ambion Silencer Select Human Druggable Genome siRNA library (10418 genes, 3 unique siRNAs per gene) using lipid-based reverse transfection.
Briefly, 1 pmol of each siRNA was spotted to a well of a 384-well plate (Corning, Corning, NY) and 20 microL of serum-free DMEM containing […] of Lipofectamine RNAiMax (Life Technologies, Carlsbad, CA) was then added to each well. Transfected cells were maintained at 37 degrees C in 5% CO2 for 72 hours, 20 microL of ONE-Glo Reagent (Promega) was added to wells for luciferase quantification. Raw luminescence reads were normalized to Ambion(R) Silencer(R) Negative Control #2 siRNA, then log10 transformed. A robust statistical measure of median absolute deviation (MAD) to standardize siRNA activities from each screen. Common Seed Analysis was used to help prioritize clean hits as opposed to those appearing to arise from seed based off-target effects. Candidate modulators were defined as the genes having a MAD score greater than 1.0 or less than -1.0.
Background: Reporter assays use an easily measured gene product as a stand-in for the process of interest.
With CCACUCUCAUCAAAUCCGATT against MLL2, the median seed-adjusted z-score was -2.11 (active).

Turning to GGAGUACCGGCUAACAAUATT against MORC4, the median seed-adjusted z-score is 0.13. Regarding CGGGAACACGUUUCAGGGATT against GPR157, the median seed-adjusted z-score is 0.152. As for AGAUCGACUUGAUCGUGCATT against CDK10, the figure is 0.327; as for CAACCAUAGUUAAAGUUAATT against TCP1, -1.02 (active); as for CUAAUUUACUAUUACGCUUTT against F2R, -0.392. As for AGCCGUGGAUGGUAGAUCUTT against ZNF2, the figure is -0.119. Next, CUGUUGAAAUGUAAAACGATT against VNN1: 0.549. Regarding GCACCUAUAUUUACUACUUTT against TTC3, the median seed-adjusted z-score was -1.17 (active). Next, CGGGAGUGGUUUUCAGAGATT against APOC1: 0. Regarding CCACCUUCGAUGUUCCCAUTT against HMG20B, the median seed-adjusted z-score is 0.231. As for CGGUGCUGCUAGACGUGAATT against HSPB6, the figure is 0.394. Next, GAUAAAAGGAUGGAUGAAATT against PRPF6: -1.06 (active); GGGCAGUUGAUGAACGAAUTT against COG2: 0.791. With CAGGUUAUCGUGUGAAGGATT against TNFRSF14, the median seed-adjusted z-score was 0. Next, GGUGCUGGAGUUAAUCUUATT against TP53I3: 0.244; CAGAAGUUCUCAGACCUAATT against ZNF721: 0.404. Next, GGCUCUCUGUCAACUAUGATT against MGC21874: -0.354; GGGAAUUUCUGACCUAGUATT against ABCD3: -0.24. Next, CCACGUGAUAAAUCAAGAATT against PRPF4B: -2.29 (active); GCAAAUGGGAGGUUGGAAATT against ZIK1: -0.0627; GGUGUAUGCUGAGGUGAAATT against EIF2C1: 0.215. With GCAUUUGUUUGGGUUGCGATT against MTF2, the median seed-adjusted z-score is 0.

Regarding GCAGAUUUUGAGCAACUGATT against TRIM5, the median seed-adjusted z-score was 0.0758. As for CCCUUCGCGUUGUUGCUCATT against DHRS1, the figure is 0; as for UCGUUUUUACAGAUGUUAATT against SAP18, 2.14 (active). GUUCCUUAUUGUUAAGGUATT against PCDHB10: the median seed-adjusted z-score was -0.09. As to GGACUUACGUGGAAGUAGATT against PLCB1, the median seed-adjusted z-score was 0.0735. Regarding CCAGGCCCAUUCUACAAUATT against PEAR1, the median seed-adjusted z-score is 0.071.

For UAUGAGUUGUUGUUGGGAATT against NSUN5, the median seed-adjusted z-score is 0.118. Regarding GAGCUGAGCUGUCGAUAUATT against SUPT6H, the median seed-adjusted z-score was -2.54 (active). Next, GAAUCUGUCAGGAAUGACATT against RARB: 0.409; GGUUACAAGUGUAUAACAATT against CD59: 0.79; CACGGUAUCUCAACCGGAATT against HGS: 1.16 (active). For the sequence CAAGGACAAAUUUCCCGUUTT against HOXD8, the median seed-adjusted z-score is -0.883. In the case of GCUUCUGAAAUGAACCGAATT against DDHD2, the median seed-adjusted z-score was 0.447. Take GACUCAUACGAGCGCAUUATT against SEMA4F: the median seed-adjusted z-score is 0.139. Consider CGGCACAUCCUGCUUUGUUTT against ZNF213, for which the median seed-adjusted z-score is 1.37 (active). Next, CCCUCAAGGUACAAACAUUTT against POLD1: -0.715; GAGUUUCGCCUGCUACAGATT against CELSR3: 0. As for GCAAGUACCUGAGAACGGATT against APOB, the figure is -0.0862. For the sequence GGAUGAUAUCAACUGCUAUTT against ACVR2A, the median seed-adjusted z-score is -0.22.

Consider CAAAUCUGCUCAUCGAAAATT against MID1, for which the median seed-adjusted z-score is -0.294. As for GCUCGUAAGAGUGCAAGUATT against USPL1, the median seed-adjusted z-score is -1.87 (active). As for CACUGUUUAUGUAUAUGGATT against RHOT1, the figure is -0.189; as for GCUUACAUAGCAAAUCUAATT against ST8SIA2, 0.516; as for CGAAGGAUAUCUAUCAUCATT against NXF1, -4.46 (active). GGAGAUGCACAACAUCUUATT against PIP4K2B: the median seed-adjusted z-score was 0.17. Next, GCACCGAACCCGUCUAUCATT against POU3F4: -0.314; AGACCUAGCUUUAGCACAATT against ZFAND2B: 0.

With CCCUACCAACAUUAAGUAUTT against CLDN7, the median seed-adjusted z-score was 0.0208. For the sequence GGAGAUACUCCGAACCUCATT against TEX13A, the median seed-adjusted z-score was -1.22 (active). Take GCUUACGGCUUGUACCUGATT against SFRS17A: the median seed-adjusted z-score was -0.389.

As to CAAUCACCGCUGUGGUAAATT against UCP1, the median seed-adjusted z-score is -0.0744. Regarding GGAGGAAACUUCAACUUGUTT against PHF20L1, the median seed-adjusted z-score is 0.
